Measurements published in PubChem BioAssay (NCI).
Compounds without any hit were thinned out: in the full panel of roughly 79,000, 15% have a hit. Activity calls are given as the source filed them. No stated cut-off is given here; in the data, active means growth inhibition above about 70%; inactive means the rest.

Legend:
[1] = NCI Yeast Anticancer Drug Screen. Data for the rad50 strain (AID 155);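 further: 0% = growth of vehicle-only cultures of the same strain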; settings: S. cerevisiae rad50 strain growth inhibition, active compounds read high
Summary of the method: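 DNA repair mutant yeast, compound exposure, growth read-out; inhibition is taken relative to vehicle.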

[2] = NCI Yeast Anticancer Drug Screen. Data for the mec2-1 strain (AID 157); settings: S. cerevisiae mec2-1 strain, active compounds read high
Summary of the method: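 Test agents were screened against the mec2-1 yeast strain, with defined DNA repair or cell cycle alteration. Growth was scored as inhibition against vehicle-only controls.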

[3] = NCI Yeast Anticancer Drug Screen. Data for the sgs1 mgt1 strain (AID 161);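 further: 0% = growth of cultures given vehicle only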; settings: S. cerevisiae sgs1 mgt1 strain, active compounds read high
Summary of the method: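 Genetically altered yeast, compound exposure, growth inhibition relative to vehicle.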

[4] = NCI Yeast Anticancer Drug Screen. Data for the cln2 rad14 strain (AID 165);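 further: 0% = growth equal to vehicle treated cultures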; settings: S. cerevisiae cln2 rad14 strain, active compounds read high
Summary of the method: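 Growth of compound-exposed yeast (cln2 rad14 genotype) measured and expressed as inhibition relative to vehicle.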

[5] = NCI Yeast Anticancer Drug Screen. Data for the bub3 strain (AID 167); settings: S. cerevisiae bub3 mutant strain, active compounds read high
Summary of the method: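 In this screen, a yeast mutant lacking normal mitotic checkpoint function is challenged with compound. Relative growth versus vehicle gives the inhibition value.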

[6] = NCI Yeast Anticancer Drug Screen. Data for the mlh1 rad18 strain (AID 175); settings: S. cerevisiae mlh1 rad18 strain growth inhibition, active compounds read high
Summary of the method: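 In this whole-cell yeast screen, a strain with altered DNA damage repair is challenged with compound, and its growth is measured against matched vehicle-treated controls.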

[7] = at 5.0 µM (retest, dose inferred, filed as 0.5)
[8] = at 50.0 µM (retest, dose inferred, filed as 5.0)

Measured: growth inhibition

COc1cc(Nc2ccc(Oc3ccc(O)cc3)cc2)c2ncccc2c1
active: [6]; at 50.0 µM 76%
inactive: [1]; [7] 6% | [1]; [8] 31% | [1]; at 50.0 µM 42.5% | [2]; [7] -12% | [2]; [8] 51% | [2]; at 50.0 µM 53.1% | [3]; [7] -12% | [3]; [8] 34% | [3]; at 50.0 µM 22.4% | [4]; [7] 2% | [4]; [8] 22% | [4]; at 50.0 µM 57.4% | [5]; [7] -9% | [5]; [8] 5% | [5]; at 50.0 µM 7.85% | [6]; [7] 14% | [6]; [8] 59%

C/C(=C/C(=O)/C=C/c1ccccc1)c1c(C)[nH]c2ccccc12
active: [5]; at 50.0 µM 81.9%
inactive: [1]; [7] -24% | [1]; [8] -3% | [1]; at 50.0 µM 4.3% | [2]; [7] -17% | [2]; [8] 3% | [2]; at 50.0 µM -19.1% | [3]; [7] -6% | [3]; [8] -4% | [3]; at 50.0 µM -7.4% | [4]; [7] 1% | [4]; [8] -6% | [4]; at 50.0 µM 34.4% | [5]; [7] 0% | [5]; [8] 1% | [6]; [7] 4% | [6]; [8] 16% | [6]; at 50.0 µM -0.4%

C[N+](C)(C)CC(=O)N/N=C/c1oc(-c2c(O)ccc3ccccc23)c(-c2c(O)ccc3ccccc23)c1[N+](=O)[O-]
active: [1]; at 50.0 µM 90% | [2]; at 50.0 µM 90.6% | [3]; at 50.0 µM 90.2% | [4]; at 50.0 µM 80.9% | [5]; at 50.0 µM 84.4% | [6]; at 50.0 µM 84.2%
inactive: [1]; [7] 57% | [1]; [8] 57% | [2]; [7] 47% | [2]; [8] 47% | [3]; [7] 51% | [3]; [8] 51% | [4]; [7] 13% | [4]; [8] 13% | [5]; [7] 44% | [5]; [8] 44% | [6]; [7] 58% | [6]; [8] 58%

NC(=S)C(=Nc1ccccc1F)Nc1ccccc1F
inactive: [1]; [7] 2% | [1]; at 50.0 µM 8.4% | [2]; [7] -8% | [2]; [8] 31% | [2]; at 50.0 µM -9.55% | [3]; [7] -10% | [3]; at 50.0 µM 61.6% | [4]; [7] -6% | [4]; [8] 35% | [4]; at 50.0 µM 5.55% | [5]; [7] -1% | [5]; at 50.0 µM 32.9% | [6]; [7] 20% | [6]; at 50.0 µM 66.2%
active: [1]; [8] 85% | [3]; [8] 70% | [5]; [8] 81% | [6]; [8] 87%

CCCCCCCC(CC(=O)O)OC(=O)CC(CCCCCCC)OC1OC(C)C(O)C(O)C1OC1OC(C)C(O)C(O)C1O (stereo not given)
active: [1]; at 50.0 µM 87.2% | [2]; at 50.0 µM 91.8% | [3]; at 50.0 µM 92.3% | [4]; at 50.0 µM 82.3% | [5]; [8] 96% | [5]; at 50.0 µM 89.5% | [6]; [8] 96% | [6]; at 50.0 µM 84.2%
inactive: [1]; [7] -62% | [1]; [8] 68% | [2]; [7] -26% | [2]; [8] -5% | [3]; [7] -43% | [3]; [8] 55% | [4]; [7] -42% | [4]; [8] 37% | [5]; [7] -47% | [6]; [7] -68%

COC(=O)c1ccccc1CC1Cc2cccc(C)c2C1=O (stereo not given)
inactive: [1]; [7] -2% | [1]; [8] 28% | [1]; at 50.0 µM 65.2% | [2]; [7] -3% | [2]; [8] 47% | [2]; at 50.0 µM 51% | [3]; [7] 14% | [3]; [8] 64% | [3]; at 50.0 µM 67.6% | [4]; [7] -2% | [4]; [8] 11% | [4]; at 50.0 µM 24.4% | [5]; [7] 5% | [6]; [7] 1% | [6]; [8] 40%
active: [5]; [8] 80% | [5]; at 50.0 µM 79.7% | [6]; at 50.0 µM 76%

CC(C)c1ccc(O)c(O)c(=O)c1
inactive: [1]; [7] 14% | [2]; [7] 9% | [2]; [8] 63% | [3]; [8] 44% | [4]; [7] 18% | [4]; [8] 26% | [5]; [7] 7% | [6]; [7] 41% | [6]; [8] 64%
active: [1]; [8] 89% | [1]; at 50.0 µM 92.8% | [2]; at 50.0 µM 94.7% | [3]; [7] 70% | [3]; at 50.0 µM 93.8% | [4]; at 50.0 µM 91.7% | [5]; [8] 79% | [5]; at 50.0 µM 93.1% | [6]; at 50.0 µM 92.7%

FC(F)(F)c1ccc(Nc2ccc(C(F)(F)F)cc2)cc1
inactive: [1]; [7] 9% | [2]; [7] -17% | [3]; [7] 12% | [4]; [7] -5% | [5]; [7] -3% | [6]; [7] 12%
active: [1]; [8] 100% | [1]; at 50.0 µM 99.6% | [2]; [8] 100% | [2]; at 50.0 µM 99.8% | [3]; [8] 100% | [3]; at 50.0 µM 99.6% | [4]; [8] 100% | [4]; at 50.0 µM 99.6% | [5]; [8] 99% | [5]; at 50.0 µM 99.7% | [6]; [8] 100% | [6]; at 50.0 µM 99.8%

O=C(c1ccccc1)N(C1CCCCC1)C1CCCCC1
inactive: [1]; [7] 7% | [2]; [7] 1% | [3]; [7] 5% | [4]; [7] -2% | [5]; [7] -3% | [6]; [7] 5%
active: [1]; [8] 97% | [1]; at 50.0 µM 98.1% | [2]; [8] 98% | [2]; at 50.0 µM 98.5% | [3]; [8] 97% | [3]; at 50.0 µM 99% | [4]; [8] 95% | [4]; at 50.0 µM 98.9% | [5]; [8] 93% | [5]; at 50.0 µM 98% | [6]; [8] 97% | [6]; at 50.0 µM 98.3%

O=C(N/N=C/c1cc(Br)ccc1O)c1ccccc1
inactive: [1]; [7] 59% | [1]; [8] 61% | [1]; at 50.0 µM -23.9% | [2]; [7] 32% | [2]; [8] 53% | [2]; at 50.0 µM -18.9% | [3]; [7] 64% | [3]; at 50.0 µM 5.65% | [4]; [7] 21% | [4]; [8] 25% | [4]; at 50.0 µM -33.9% | [5]; at 50.0 µM -12.6% | [6]; at 50.0 µM -6.75%
active: [3]; [8] 82% | [5]; [7] 79% | [5]; [8] 89% | [6]; [7] 92% | [6]; [8] 90%
